Reference: publication PMC7862700, “An all-to-all approach to the identification of sequence-specific readers for epigenetic DNA modifications on cytosine”

What was measured:
Test in all cases: DAPPL (digital affinity profiling via proximity ligation, sequencing); 10 mM Tris-HCl pH 7.5, 50 mM NaCl, 1 mM DTT, 4% glycerol, room temperature, 30 min; GST-TFs on glutathione beads, 16-mer random dsDNA library, 0.1% formaldehyde crosslink after washing; high values mean tight binding
FLI1 = target: T1, FLI1 (Homo sapiens, UniProt Q01543 1-452); conditions: protein: recombinant; tags: N-terminal GST; dsDNA, one strand shown
T1 sequence: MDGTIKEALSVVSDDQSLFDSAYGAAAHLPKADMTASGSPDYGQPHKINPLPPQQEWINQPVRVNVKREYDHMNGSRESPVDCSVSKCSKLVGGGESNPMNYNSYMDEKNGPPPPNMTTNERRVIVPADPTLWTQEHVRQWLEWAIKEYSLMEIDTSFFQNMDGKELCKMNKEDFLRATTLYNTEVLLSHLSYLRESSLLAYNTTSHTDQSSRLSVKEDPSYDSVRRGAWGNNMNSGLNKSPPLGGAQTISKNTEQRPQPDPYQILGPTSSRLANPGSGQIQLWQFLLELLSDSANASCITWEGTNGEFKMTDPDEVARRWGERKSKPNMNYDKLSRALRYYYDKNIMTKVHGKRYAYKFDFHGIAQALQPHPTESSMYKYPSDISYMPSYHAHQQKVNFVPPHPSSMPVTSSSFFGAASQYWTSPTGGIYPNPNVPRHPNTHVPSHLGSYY
Procedure, shortened: (§1)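 GST fusions of human transcription factors were expressed in yeast and captured with glutathione beads. Once given DNA barcodes and pooled alongside a tag-only sample, they were incubated for 30 min at room temperature with 200 nmole of a random double-stranded 16-mer DNA library in Tris/NaCl/DTT/glycerol buffer, then washed, crosslinked (0.1% formaldehyde), proximity-ligated, PCR-amplified and sequenced on an Illumina NextSeq500. The binding signal of each hexamer is its read frequency for a factor divided by its frequency for the tag-only sample.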

ELK1 = target: T2, ELK1 (Homo sapiens, UniProt P19419 1-428); conditions: protein: recombinant; tags: N-terminal GST; dsDNA, one strand shown
T2 sequence: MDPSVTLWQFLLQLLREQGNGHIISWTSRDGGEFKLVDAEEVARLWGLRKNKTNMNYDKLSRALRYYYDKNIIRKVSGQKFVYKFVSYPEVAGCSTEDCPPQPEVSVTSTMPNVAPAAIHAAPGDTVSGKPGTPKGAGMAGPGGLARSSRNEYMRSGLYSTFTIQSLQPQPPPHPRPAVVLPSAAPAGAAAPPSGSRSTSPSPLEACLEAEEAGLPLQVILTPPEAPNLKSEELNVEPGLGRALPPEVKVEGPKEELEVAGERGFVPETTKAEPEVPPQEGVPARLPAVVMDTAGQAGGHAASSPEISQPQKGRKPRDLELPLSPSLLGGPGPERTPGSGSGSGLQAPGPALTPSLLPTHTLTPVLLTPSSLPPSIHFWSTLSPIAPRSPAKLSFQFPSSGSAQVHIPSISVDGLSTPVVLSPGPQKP
Procedure, shortened: as §1

GABPA = target: T3, GABPA (Homo sapiens, UniProt Q06546 1-454); conditions: protein: recombinant; tags: N-terminal GST; dsDNA, one strand shown
T3 sequence: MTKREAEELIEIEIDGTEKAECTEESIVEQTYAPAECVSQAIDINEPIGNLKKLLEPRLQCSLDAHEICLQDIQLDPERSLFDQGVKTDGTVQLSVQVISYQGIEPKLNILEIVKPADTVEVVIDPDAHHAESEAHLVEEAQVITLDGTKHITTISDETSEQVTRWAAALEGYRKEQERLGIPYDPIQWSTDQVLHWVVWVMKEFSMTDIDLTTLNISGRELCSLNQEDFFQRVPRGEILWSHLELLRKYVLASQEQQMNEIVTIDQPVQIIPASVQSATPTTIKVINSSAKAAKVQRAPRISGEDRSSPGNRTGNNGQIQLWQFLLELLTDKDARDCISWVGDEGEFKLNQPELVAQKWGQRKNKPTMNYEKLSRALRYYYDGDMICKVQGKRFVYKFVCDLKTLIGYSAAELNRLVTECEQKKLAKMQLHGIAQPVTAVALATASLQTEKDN
Procedure, shortened: as §1

ERG = target: T4, ERG (Homo sapiens, UniProt P11308 1-479); conditions: protein: recombinant; tags: N-terminal GST; dsDNA, one strand shown
T4 sequence: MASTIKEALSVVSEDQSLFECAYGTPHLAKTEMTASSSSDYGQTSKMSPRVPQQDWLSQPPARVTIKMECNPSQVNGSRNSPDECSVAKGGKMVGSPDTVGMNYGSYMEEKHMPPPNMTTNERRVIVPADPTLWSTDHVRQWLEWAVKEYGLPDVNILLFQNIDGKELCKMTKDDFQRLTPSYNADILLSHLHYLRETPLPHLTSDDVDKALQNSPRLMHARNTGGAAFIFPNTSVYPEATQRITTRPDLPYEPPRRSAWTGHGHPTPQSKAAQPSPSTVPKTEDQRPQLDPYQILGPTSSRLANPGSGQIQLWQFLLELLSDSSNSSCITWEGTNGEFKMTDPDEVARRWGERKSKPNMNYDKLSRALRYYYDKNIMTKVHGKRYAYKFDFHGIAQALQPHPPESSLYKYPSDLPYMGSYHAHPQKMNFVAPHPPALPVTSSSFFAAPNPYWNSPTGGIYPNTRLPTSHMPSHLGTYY
Procedure, shortened: as §1

ELF1 = ELF1 (Homo sapiens, UniProt P32519 1-619); conditions: protein: recombinant; tags: N-terminal GST; dsDNA, one strand shown
Chain of ELF1 (P32519 whole entry): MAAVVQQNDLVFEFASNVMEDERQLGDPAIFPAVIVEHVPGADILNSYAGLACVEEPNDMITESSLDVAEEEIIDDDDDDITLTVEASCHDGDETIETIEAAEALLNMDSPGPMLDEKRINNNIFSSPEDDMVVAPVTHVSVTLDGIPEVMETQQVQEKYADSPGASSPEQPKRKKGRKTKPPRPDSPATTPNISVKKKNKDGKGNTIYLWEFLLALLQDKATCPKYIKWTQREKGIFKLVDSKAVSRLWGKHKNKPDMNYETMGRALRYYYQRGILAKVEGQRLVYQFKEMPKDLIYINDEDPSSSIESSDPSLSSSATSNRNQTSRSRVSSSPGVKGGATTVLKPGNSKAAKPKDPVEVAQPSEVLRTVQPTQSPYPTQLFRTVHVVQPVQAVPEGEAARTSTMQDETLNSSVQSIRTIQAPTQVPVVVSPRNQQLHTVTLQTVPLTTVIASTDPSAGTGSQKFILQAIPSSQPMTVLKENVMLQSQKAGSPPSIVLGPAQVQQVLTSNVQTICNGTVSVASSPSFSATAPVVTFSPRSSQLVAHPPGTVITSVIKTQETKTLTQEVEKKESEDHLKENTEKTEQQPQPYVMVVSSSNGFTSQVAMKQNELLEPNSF
Procedure, shortened: as §1

EHF = target: T5, EHF (Homo sapiens, UniProt Q9NZC4 1-300); conditions: protein: recombinant; tags: N-terminal GST; dsDNA, one strand shown
T5 sequence: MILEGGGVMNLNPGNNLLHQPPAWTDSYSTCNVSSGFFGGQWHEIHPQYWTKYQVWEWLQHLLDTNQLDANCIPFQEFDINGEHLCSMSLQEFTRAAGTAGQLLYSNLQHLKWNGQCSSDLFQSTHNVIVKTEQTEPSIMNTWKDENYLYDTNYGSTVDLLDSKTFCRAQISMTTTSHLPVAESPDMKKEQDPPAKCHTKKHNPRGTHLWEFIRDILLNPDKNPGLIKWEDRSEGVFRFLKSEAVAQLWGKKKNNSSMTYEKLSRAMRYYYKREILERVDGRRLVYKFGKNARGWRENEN
Procedure, shortened: as §1

SPI1 = SPI1 (Homo sapiens, UniProt P17947 1-270); conditions: protein: recombinant; tags: N-terminal GST; dsDNA, one strand shown
Procedure, shortened: as §1

SPIB = SPIB (Homo sapiens, UniProt Q01892 1-262); conditions: protein: recombinant; tags: N-terminal GST; dsDNA, one strand shown
Chain of SPIB (Q01892 whole entry): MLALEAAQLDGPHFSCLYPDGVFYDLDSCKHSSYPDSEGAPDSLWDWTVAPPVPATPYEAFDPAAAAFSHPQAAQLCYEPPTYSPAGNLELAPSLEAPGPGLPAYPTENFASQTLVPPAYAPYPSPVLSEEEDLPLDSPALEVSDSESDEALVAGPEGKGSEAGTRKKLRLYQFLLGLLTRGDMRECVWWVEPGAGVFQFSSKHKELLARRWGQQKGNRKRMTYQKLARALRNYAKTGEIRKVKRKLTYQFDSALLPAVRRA
Procedure, shortened: as §1

ELK3 = target: T6, ELK3 (Homo sapiens, UniProt P41970 1-407); conditions: protein: recombinant; tags: N-terminal GST; dsDNA, one strand shown
T6 sequence: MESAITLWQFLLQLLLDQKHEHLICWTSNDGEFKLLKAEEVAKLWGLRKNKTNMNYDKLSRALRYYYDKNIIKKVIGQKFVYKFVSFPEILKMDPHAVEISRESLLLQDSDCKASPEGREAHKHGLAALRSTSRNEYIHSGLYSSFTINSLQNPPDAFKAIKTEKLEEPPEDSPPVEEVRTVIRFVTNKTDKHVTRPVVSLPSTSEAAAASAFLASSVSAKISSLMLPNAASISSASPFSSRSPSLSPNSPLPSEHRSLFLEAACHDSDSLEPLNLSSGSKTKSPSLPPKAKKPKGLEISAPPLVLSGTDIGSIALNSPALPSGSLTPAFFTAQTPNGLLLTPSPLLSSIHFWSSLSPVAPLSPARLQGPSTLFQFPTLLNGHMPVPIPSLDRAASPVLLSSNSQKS
Procedure, shortened: as §1

FEV = target: T7, FEV (Homo sapiens, UniProt Q99581 1-238); conditions: protein: recombinant; tags: N-terminal GST; dsDNA, one strand shown
T7 sequence: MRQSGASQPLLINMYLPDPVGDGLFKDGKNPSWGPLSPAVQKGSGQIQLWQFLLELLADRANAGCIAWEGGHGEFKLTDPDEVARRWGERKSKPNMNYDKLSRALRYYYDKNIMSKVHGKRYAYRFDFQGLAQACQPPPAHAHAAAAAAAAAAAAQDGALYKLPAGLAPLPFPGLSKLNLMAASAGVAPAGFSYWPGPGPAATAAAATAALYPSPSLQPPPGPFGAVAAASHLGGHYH
Procedure, shortened: as §1

ETV5 = ETV5 (Homo sapiens, UniProt P41161 1-510); conditions: protein: recombinant; tags: N-terminal GST; dsDNA, one strand shown
Chain of ETV5 (P41161 whole entry): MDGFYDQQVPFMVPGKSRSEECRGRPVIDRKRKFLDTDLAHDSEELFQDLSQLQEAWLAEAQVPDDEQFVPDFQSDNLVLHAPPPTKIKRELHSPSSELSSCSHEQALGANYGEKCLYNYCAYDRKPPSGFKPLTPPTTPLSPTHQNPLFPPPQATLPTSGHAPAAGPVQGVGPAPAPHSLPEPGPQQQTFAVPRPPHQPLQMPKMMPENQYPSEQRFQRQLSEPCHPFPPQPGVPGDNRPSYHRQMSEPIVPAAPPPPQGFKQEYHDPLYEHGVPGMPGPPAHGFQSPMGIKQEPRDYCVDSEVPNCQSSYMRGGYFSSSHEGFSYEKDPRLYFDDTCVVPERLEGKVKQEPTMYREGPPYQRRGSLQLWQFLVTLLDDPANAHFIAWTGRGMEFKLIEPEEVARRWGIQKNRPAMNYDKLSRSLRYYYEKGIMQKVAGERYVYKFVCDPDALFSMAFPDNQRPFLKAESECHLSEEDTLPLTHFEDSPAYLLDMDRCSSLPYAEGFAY
Procedure, shortened: as §1

HSF1 = HSF1 (Homo sapiens, UniProt Q00613 1-529); conditions: protein: recombinant; tags: N-terminal GST; chain copies: 3; dsDNA, one strand shown
Chain of HSF1 (Q00613 whole entry): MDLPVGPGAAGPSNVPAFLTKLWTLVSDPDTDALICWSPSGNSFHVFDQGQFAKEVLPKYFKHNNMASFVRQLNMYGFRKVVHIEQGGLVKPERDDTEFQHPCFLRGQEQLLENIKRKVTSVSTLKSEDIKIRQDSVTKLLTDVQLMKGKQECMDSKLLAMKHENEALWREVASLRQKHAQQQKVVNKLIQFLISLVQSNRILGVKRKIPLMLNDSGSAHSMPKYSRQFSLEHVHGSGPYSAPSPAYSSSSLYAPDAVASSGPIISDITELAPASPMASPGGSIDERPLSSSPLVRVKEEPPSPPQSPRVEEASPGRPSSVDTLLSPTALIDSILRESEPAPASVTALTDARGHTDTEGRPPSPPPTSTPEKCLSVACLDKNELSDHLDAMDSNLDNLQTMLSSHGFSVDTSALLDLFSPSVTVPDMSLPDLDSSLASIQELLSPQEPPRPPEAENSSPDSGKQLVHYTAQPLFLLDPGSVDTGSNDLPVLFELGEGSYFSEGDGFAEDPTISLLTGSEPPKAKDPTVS
Procedure, shortened: as §1

SPIC = target: T8, SPIC (Homo sapiens, UniProt Q8N5J4 1-248); conditions: protein: recombinant; tags: N-terminal GST; dsDNA, one strand shown
T8 sequence: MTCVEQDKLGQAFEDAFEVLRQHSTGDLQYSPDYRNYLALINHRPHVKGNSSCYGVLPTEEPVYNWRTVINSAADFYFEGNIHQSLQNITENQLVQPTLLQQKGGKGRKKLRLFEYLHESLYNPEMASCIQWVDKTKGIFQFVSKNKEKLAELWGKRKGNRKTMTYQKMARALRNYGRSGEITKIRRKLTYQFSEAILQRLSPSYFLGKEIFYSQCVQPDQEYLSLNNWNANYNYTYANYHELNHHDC
Procedure, shortened: as §1

ELF4 = ELF4 (Homo sapiens, UniProt Q99607 1-663); conditions: protein: recombinant; tags: N-terminal GST; dsDNA, one strand shown
Chain of ELF4 (Q99607 whole entry): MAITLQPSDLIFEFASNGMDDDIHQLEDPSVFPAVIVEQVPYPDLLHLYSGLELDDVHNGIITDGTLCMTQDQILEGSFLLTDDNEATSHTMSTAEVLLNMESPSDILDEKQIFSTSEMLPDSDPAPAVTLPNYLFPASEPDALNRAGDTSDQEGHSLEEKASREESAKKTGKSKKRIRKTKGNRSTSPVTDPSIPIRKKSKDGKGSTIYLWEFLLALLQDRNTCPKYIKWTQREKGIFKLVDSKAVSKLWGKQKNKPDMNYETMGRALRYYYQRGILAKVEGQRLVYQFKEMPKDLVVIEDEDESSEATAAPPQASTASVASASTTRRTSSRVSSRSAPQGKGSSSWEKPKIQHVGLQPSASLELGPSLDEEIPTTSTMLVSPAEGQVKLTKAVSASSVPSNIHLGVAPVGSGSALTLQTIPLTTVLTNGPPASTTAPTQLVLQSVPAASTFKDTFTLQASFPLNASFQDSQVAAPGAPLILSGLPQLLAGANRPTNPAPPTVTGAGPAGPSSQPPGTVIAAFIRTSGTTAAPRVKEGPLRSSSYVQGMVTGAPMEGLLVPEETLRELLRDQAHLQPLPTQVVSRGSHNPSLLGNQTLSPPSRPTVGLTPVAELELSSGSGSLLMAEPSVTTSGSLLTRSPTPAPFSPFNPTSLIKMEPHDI
Procedure, shortened: as §1

ELK4 = target: T9, ELK4 (Homo sapiens, UniProt P28324-2 1-405); conditions: protein: recombinant; tags: N-terminal GST; dsDNA, one strand shown
T9 sequence: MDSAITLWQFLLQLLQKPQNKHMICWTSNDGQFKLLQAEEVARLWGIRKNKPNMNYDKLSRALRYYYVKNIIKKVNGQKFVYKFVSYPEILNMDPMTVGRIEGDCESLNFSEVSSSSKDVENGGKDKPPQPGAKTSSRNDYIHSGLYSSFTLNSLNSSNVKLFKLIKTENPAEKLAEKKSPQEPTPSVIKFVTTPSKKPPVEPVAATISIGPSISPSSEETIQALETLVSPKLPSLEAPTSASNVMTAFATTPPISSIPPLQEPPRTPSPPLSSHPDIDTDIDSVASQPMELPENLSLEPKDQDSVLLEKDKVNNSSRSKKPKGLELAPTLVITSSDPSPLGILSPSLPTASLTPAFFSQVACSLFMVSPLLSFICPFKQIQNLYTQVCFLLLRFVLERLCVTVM
Procedure, shortened: as §1

ETV2 = target: T10, ETV2 (Homo sapiens, UniProt O00321 1-342); conditions: protein: recombinant; tags: N-terminal GST; dsDNA, one strand shown
T10 sequence: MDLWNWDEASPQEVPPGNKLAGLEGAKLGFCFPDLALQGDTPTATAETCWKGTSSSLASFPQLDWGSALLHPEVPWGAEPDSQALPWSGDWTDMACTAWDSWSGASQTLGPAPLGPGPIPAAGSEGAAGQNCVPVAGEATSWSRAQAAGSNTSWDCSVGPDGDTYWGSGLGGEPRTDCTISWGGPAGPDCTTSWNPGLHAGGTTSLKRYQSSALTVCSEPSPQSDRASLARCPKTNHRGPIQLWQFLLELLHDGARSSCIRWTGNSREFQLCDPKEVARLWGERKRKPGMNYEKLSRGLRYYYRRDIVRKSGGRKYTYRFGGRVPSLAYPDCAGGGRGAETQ
Procedure, shortened: as §1

ELF3 = target: T11, ELF3 (Homo sapiens, UniProt P78545 1-371); conditions: protein: recombinant; tags: N-terminal GST; dsDNA, one strand shown
T11 sequence: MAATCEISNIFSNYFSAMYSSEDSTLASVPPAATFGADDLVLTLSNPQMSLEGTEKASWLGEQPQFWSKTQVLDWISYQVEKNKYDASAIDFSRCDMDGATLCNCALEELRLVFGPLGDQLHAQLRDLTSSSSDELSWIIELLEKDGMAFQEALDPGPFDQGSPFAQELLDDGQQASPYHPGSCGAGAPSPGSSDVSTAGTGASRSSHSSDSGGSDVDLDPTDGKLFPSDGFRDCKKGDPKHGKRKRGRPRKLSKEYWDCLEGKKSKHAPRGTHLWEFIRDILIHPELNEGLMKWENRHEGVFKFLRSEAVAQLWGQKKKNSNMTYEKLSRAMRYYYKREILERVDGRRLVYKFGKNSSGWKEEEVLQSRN
Procedure, shortened: as §1

CRX = CRX (Homo sapiens, UniProt O43186 1-299); conditions: protein: recombinant; tags: N-terminal GST; dsDNA, one strand shown
Chain of CRX (O43186 whole entry): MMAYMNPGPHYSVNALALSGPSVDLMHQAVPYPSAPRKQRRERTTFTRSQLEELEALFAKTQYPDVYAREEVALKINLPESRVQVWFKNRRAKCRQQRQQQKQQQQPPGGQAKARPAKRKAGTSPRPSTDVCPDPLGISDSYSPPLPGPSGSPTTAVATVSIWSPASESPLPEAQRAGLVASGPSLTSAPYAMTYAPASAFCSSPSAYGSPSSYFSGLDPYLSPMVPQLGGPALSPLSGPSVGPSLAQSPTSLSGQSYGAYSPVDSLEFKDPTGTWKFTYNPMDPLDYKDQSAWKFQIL
Procedure, shortened: as §1

ETV1 = ETV1 (Homo sapiens, UniProt P50549 1-477); conditions: protein: recombinant; tags: N-terminal GST; dsDNA, one strand shown
Chain of ETV1 (P50549 whole entry): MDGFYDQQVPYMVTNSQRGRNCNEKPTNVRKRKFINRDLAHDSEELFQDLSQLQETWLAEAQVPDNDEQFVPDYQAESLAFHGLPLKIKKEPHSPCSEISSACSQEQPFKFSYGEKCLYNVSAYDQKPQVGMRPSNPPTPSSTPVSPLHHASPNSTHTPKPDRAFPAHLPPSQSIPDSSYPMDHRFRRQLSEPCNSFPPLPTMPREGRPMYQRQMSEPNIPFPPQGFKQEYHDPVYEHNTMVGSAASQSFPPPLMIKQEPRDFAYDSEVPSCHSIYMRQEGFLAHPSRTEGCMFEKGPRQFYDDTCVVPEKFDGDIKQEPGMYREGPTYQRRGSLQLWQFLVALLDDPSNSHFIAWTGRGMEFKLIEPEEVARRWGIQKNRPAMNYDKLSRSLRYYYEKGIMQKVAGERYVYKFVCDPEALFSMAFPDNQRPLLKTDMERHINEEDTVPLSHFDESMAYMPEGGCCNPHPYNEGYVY
Procedure, shortened: as §1

AAATTA
binding signal (FLI1): 1.27 fold enrichment (6-mer frequency, TF over GST control)
binding signal (ELK1): 1.18 fold enrichment (6-mer frequency, TF over GST control)
binding signal (GABPA): 1.29 fold enrichment (6-mer frequency, TF over GST control)
binding signal (ERG): 1.28 fold enrichment (6-mer frequency, TF over GST control)
binding signal (ELF1): 1.29 fold enrichment (6-mer frequency, TF over GST control)
binding signal (EHF): 1.19 fold enrichment (6-mer frequency, TF over GST control)
binding signal (SPI1): 1.22 fold enrichment (6-mer frequency, TF over GST control)
binding signal (SPIB): 1.26 fold enrichment (6-mer frequency, TF over GST control)
binding signal (ELK3): 1.29 fold enrichment (6-mer frequency, TF over GST control)
binding signal (FEV): 1.19 fold enrichment (6-mer frequency, TF over GST control)
binding signal (ETV5): 1.26 fold enrichment (6-mer frequency, TF over GST control)
binding signal (HSF1): 1.44 fold enrichment (6-mer frequency, TF over GST control)
binding signal (SPIC): 1.21 fold enrichment (6-mer frequency, TF over GST control)
binding signal (ELF4): 1.23 fold enrichment (6-mer frequency, TF over GST control)
binding signal (ELK4): 1.28 fold enrichment (6-mer frequency, TF over GST control)
binding signal (ETV2): 1.4 fold enrichment (6-mer frequency, TF over GST control)
binding signal (ELF3): 1.31 fold enrichment (6-mer frequency, TF over GST control)
binding signal (CRX): 1.65 fold enrichment (6-mer frequency, TF over GST control)
binding signal (ETV1): 1.2 fold enrichment (6-mer frequency, TF over GST control)
